Inconclusive results are not listed. The source made the active and inactive calls. The call rests on the fitted dose curve.
Experiment: Primary qHTS to identify inhibitors of SARS-CoV-2 cell entry (AID 1645846); further: nearly all actives have a fitted effect of over 45% in size
Conditions: SARS-CoV-2 pseudovirus cell entry assay, luminescence; activity change, negative = inhibition: at 57.1 µM (top of the series) unless noted; series mostly up to 57.1 µM
From the text: Assay Provider: Wei Zheng, Ph.D.
National Center for Advancing Translational Sciences, National Institute of Health, Rockville, MD.
SARS-CoV-2 spike protein, within the viral envelope, mediates viral attachment and infection of host cells. The SARS-CoV-2 spike protein specifically binds to the host receptor ACE2 (Angiotensin-converting enzyme 2). This interaction promotes endocytosis of the viral particle, additional events lead to viral-host cell membrane fusion and release of the viral contents, allowing viral replication.
While SARS-CoV-2 requires BSL-3 facilities for live virus work, pseudotyped partices (PP) that incorporate SARS-CoV-2 spike proteins without replication elements could facilitate studies on viral entry mechanisms in a BSL-2 setting. This PP cell entry assay could also enable screening of small molecule compound libraries in BSL-2 setting to identify inhibitors of SARS-CoV-2 cell entry.
PROTOCOL TABLE (format as described by Inglese J, Shamu CE and Guy RK. 2007)
SEQUENCE No. (e.g., 1, 2, 3, etc.); […] (e.g., Cells, Incubation, Reagent, etc.); VALUE and DESCRIPTION.
1. Cells. Seed 1500 HEK293-ACE2 cells (Expi293F with stable expression of human ACE2) in 2 uL/well media (DMEM, 10% FBS, 1x L-glutamine, 1x Pen/Strep, 1 ug/ml puromycin) in white 1536-well assay plates (Greiner #782073).
2. Incubation. Incubate at 37C with 5% CO2 overnight (~16 h).
3. Compounds. Dispense 23 nL/well compounds in DMSO via pin transfer.
4. Incubation. Incubate for 1 hr at 37C 5% CO2.
5. Reagent. Dispense 2 uL/well of SARS-CoV-2-S pseudotyped particles. [a] PPs are produced with murine leukemia virus pseudotyping. [b] SARS-CoV-2-S is Wuhan-Hu-1 sequence (BEI #NR-52420) with C-terminal 19 amino acid truncation.
6. Centrifuge. […]
7. Incubation. Incubate at for 48 hr at 37C 5% CO2
8. Centrifuge. Remove supernatant with gentle centrifugation using a Blue Washer (BlueCat Bio).
9. Reagent. Dispense 4 uL/well of Bright-Glo Luciferase detection reagent (Promega #E2620).
10. Incubation. Incubate for 5 min at room temperature.
11. Detection. Read luminescence signal (Viewlux plate reader, PerkinElmer). Data was normalized with wells containing SARS-CoV-2-S PP as 100%, and wells containing bald PP (no fusion protein) as 0%.
Potency means the concentration at half of the fitted maximal effect.

| Structure (SMILES) | activity change, negative = inhibition | outcome | Potency |
| --- | --- | --- | --- |
| CCC(=O)O[C@]1(C(=O)CCl)[C@@H](C)C[C@H]2[C@@H]3CCC4=CC(=O)C=C[C@]4(C)[C@@]3(F)[C@@H](O)C[C@@]21C | -9.65% | inactive | – |
| CC(=O)OCC(=O)Nc1cc(C#N)cc(NC(=O)COC(C)=O)c1Cl | – | inactive | – |
| CC(=O)OCC1=C(C(=O)O)N2C(=O)[C@@H](NC(=O)CSc3ccncc3)[C@H]2SC1 | – | inactive | – |
| CCOCC(O)COc1ccc(NC(=O)CC[S+](C)C)cc1 (stereo not given) | -2.31% | inactive | – |
| Cc1c(C(=O)NN2CCCCC2)nn(-c2ccc(Cl)cc2Cl)c1-c1ccc(Cl)cc1 | -26.4% | – | – |
| C[C@H]1C[C@H]2[C@@H]3CCC4=CC(=O)C=C[C@]4(C)[C@H]3C(=O)C[C@]2(C)[C@@]1(O)C(=O)CO | 4.44% | inactive | – |
| CC(=O)OCC(=O)[C@@]1(O)CC[C@H]2[C@@H]3CCC4=CC(=O)C=C[C@]4(C)[C@H]3[C@@H](O)C[C@@]21C | – | – | inactive |
| CCOC(=O)[C@H](CCc1ccccc1)N[C@H]1CCc2ccccc2N(CC(=O)O)C1=O | -24.9% | – | – |
| COc1cc([C@H]2Oc3cc([C@H]4Oc5cc(O)cc(O)c5C(=O)[C@@H]4O)ccc3O[C@@H]2CO)ccc1O | -12.9% | – | – |
| COC(=O)C1=C(C)NC(C)=C(C(=O)OCCN2CCN(C(c3ccccc3)c3ccccc3)CC2)C1c1cccc([N+](=O)[O-])c1 (stereo not given) | – | – | 17.8 µM (active) |
| CCOC(=O)[C@H](CCc1ccccc1)N[C@@H](C)C(=O)N1C(=O)N(C)C[C@H]1C(=O)O | -10.6% | – | – |
| Cc1ccc(O)cc1 | -24.6% | – | – |
| OC1C(O)C(O)C(O)C(O)C1O (stereo not given) | -22.4% | – | – |
| CNC(C)Cc1ccccc1OC (stereo not given) | – | inactive | – |
| CCCCCCCCCCCCCCCCCCNC(=O)OC1CCN(C(=O)OC[C@H](COC(=O)N(Cc2cccc[n+]2CC)C(=O)c2ccccc2OC)OC)CC1 | – | – | 10 µM (active) |
| C#CC1(O)CC[C@H]2[C@@H]3CCC4=CCCC[C@@H]4[C@H]3CC[C@@]21C (stereo not given in full) | – | inactive | – |

| Structure (SMILES) | activity change, negative = inhibition | outcome | Potency |
| --- | --- | --- | --- |
| O=S(=O)(c1cccc2cnccc12)N1CCCNCC1 | -0.418% | inactive | – |
| Cc1cc(C(C)(C)C)c(O)c(C)c1CC1=NCCN1 | -17.1% | inactive | – |
| CO[C@]1(NC(=O)CSC(F)F)C(=O)N2C(C(=O)O)=C(CSc3nnnn3CCO)CO[C@H]21 | – | inactive | – |
| COc1ccc2[nH]c(S(=O)Cc3ncc(C)c(OC)c3C)nc2n1 (stereo not given) | -10.1% | inactive | – |
| CCCCCCCCC(=O)NCc1ccc(O)c(OC)c1 | 4.35% | – | – |
| COc1ccc2c(c1)C(=O)N(CCc1ccc(S(=O)(=O)NC(=O)NC3CCCCC3)cc1)C(=O)C2(C)C | – | inactive | – |
| NCCc1cnc[nH]1 | 0.209% | inactive | – |
| COc1cc(OC)cc(OC)c1 | – | inactive | – |
| CC(=O)N(CC(O)CN(C(C)=O)c1c(I)c(C(=O)NCC(O)CO)c(I)c(C(=O)NCC(O)CO)c1I)c1c(I)c(C(=O)NCC(O)CO)c(I)c(C(=O)NCC(O)CO)c1I (stereo not given) | – | inactive | – |
| CN1CCN(C2=Nc3ccccc3Sc3ccc(Cl)cc32)CC1 | -10.6% | – | – |
| CN1CCOC(c2ccccc2)c2ccccc2C1 (stereo not given) | – | inactive | – |
| CC(C)OC(=O)C(C(=O)OC(C)C)=C1SC=CS1 | -9.44% | inactive | – |
| CCCCN(CCN(CCCC)C(=O)N1CCOCC1)C(=O)N1CCOCC1 | – | inactive | – |
| NCCNC(=O)c1ccc(Cl)cn1 | -12.8% | – | – |
| Oc1c(Cl)cc(Cl)c(Cl)c1Cc1c(O)c(Cl)cc(Cl)c1Cl | – | – | 3.16 µM (active) |
| C[C@@H]1CCN(C(=O)[C@H](CCCN=C(N)N)NS(=O)(=O)c2cccc3c2NC[C@H](C)C3)[C@@H](C(=O)O)C1 | -11.8% | – | – |

From PubChem BioAssay (NCATS)
